Measured values from PubChem BioAssay (NCI).
About 83,000 compounds went through this panel and 20% of them were active in at least one assay; those are over-represented in the sample as a whole.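 Step 1: grow cells in 96-well plates. Step 2: add test compound at a single concentration. Step 3: incubate 48 h. Step 4: record percent growth.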 A number with no mark means an inactive call. Calls of active or inactive are those of the source. How the source made its calls: active means growth percent below 10; inactive means the rest.

The molecules below were run on HL-60(TB) leukemia (assay: NCI-60 one-dose screen, 48 h (100 = growth as untreated, 0 = no growth, -100 = all killed)). Settings: 10 µM unless noted.

SMILES | growth
COc1cccc(C2C3=C(COC3=O)N(CCO)c3cc4c(cc32)OCO4)c1 (stereo not given) | -2.69% (active)
CCOC(=O)CSc1c([N+](=O)[O-])ncn1C | 91.4%
COc1ccc(-n2nc(C)c3c(Nc4ccc(NC(=O)Nc5cccc(C(F)(F)F)c5)cc4)ncnc32)cc1 | -1.99% (active)
CCC(O)(C(c1ccccc1)c1ccccn1)C(c1ccccc1)c1ccccn1 (stereo not given) | 79%
O=C(NCc1ccc(F)cc1)C1CN(c2ccc(Cl)cc2)N(c2ccc(Cl)cc2)C1=O (stereo not given) | 43.6%
NC(N)=Nc1ccc(/C=C2\C=Cc3ccccc32)cc1 | 61.6%
Clc1ccc2[nH]cc(-c3cncn3CCc3ccccc3)c2c1 | 45.1%
Oc1cc(O)c2c(=S)cc(-c3ccc(Cl)cc3)oc2c1 | 37.6%
COc1cc2c(cc1OCCCN1CCN(CCCn3c4ccccc4c4ccccc43)CC1)N=C[C@@H]1CCCN1C2=O | -44.8% (active)
O=C(N/N=C\c1cc(Cl)ccc1O)N/N=C/c1cc(Cl)ccc1O | 6.64% (active)
COc1ccc(/C=C/C(=O)c2cc3c(N)c(C(=O)Nc4ccccc4Cl)sc3nc2C)cc1 | 4.2% (active)
Nc1ccc([N+](=O)[O-])cc1N=C/C=C/c1ccccc1 | 9.14% (active)
CCCCCCCCCCNC(=O)CCl | 95.8%
O=S(=O)(Nc1ccccn1)c1ccc(N=Nc2ccc(O)c3ncccc23)cc1 | -30.6% (active)
Cc1cccc(C)c1Nc1nnc(-c2ccc(F)cc2)o1 | 99.9%
CC(=O)Nc1ccc(C(=O)COc2cccc(/C=C3\CCc4ccccc4C3=O)c2)cc1 | 89.2%
CS(=O)(=O)Nc1cc(-c2ccc3ncnc(Nc4cccc(Cl)c4)c3c2)cnc1Cl | 2.67% (active)
Cc1ccc2[nH]c(=S)[nH]c(=O)c2c1 | 105%
Cc1ccc2c(c1)C(=O)C(c1c(-c3[nH]c(=O)c4ccc(C)cc4c3O)c(O)c3ccccc3c1O)=NC2=O | 8.93% (active)
CCNC(=O)N1CCc2c(Cl)c3c(c(OC)c2[C@@H]1[C@H]1OCc2c1ccc(OC)c2OC)OCCO3 | -2.42% (active)

SMILES | growth
COc1ccc(C(=O)c2cc3c(N)c(C(=O)Nc4cccc5ccccc45)sc3nc2C)cc1 | -49% (active)
N=C(N)c1ccc(-c2ccc(-c3ccc(Cl)cc3Cl)s2)cc1 | -45.1% (active)
O=S(=O)(O)c1ccc(N=Nc2ccc(N=Nc3cccc4ccccc34)c(S(=O)(=O)O)c2)cc1 | 105%
OCCn1cccn1 | 99.2%
CC(C)N=C(N)/N=C(\N)Nc1ccc2ccc3ccccc3c2c1 | -47.8% (active)
COc1cc2c(cc1OCCCCn1c(-c3cc(=O)c4ccccc4o3)nc3ccccc31)N=C[C@@H]1CCCN1C2=O | 91.2%
CS(=O)(CCCCN=C=S)=NC(=O)c1c(F)c(F)c(F)c(F)c1F (stereo not given) | 72.5%
Nc1nc(N)c2c(n1)NC(c1ccc(F)cc1)C1CCc3ccccc3C1=N2 (stereo not given) | 16.5%
c1cc[n+](Cc2c3ccccc3cc3c2ccc2ccccc23)cc1 | 36%
CCN(CCN(C)C)C(=O)CNCc1cc(C(N)=O)ccn1 | 88.7%
COc1cccc(C(=O)Nc2cccc(NC(=O)c3ccccn3)c2)c1 | 87.8%
O=C(Nc1ccc2ncnc(Nc3ccc(F)c(Cl)c3)c2c1)c1cccs1 | 89.7%
O=[N+]([O-])c1ccc(N2c3ccncc3Sc3ccncc32)cc1 | 102%
COc1cc(-c2nc(SCCC(C)C)nc(Nc3ccccc3)c2C#N)cc(OC)c1OC | 83.9%
C=C/C(C)=C/C[C@]1(C)[C@H](C)[C@@H](OC(=O)CCC)[C@H](O)[C@@]23C(=C[C@H](OC)C[C@@H]12)[C@@H](OC(=O)CCC)O[C@H]3OC(C)=O | -43.9% (active)
CC1=C(C(=O)c2ccccc2)C(c2ccc3c(c2)OCO3)NC(=S)N1 (stereo not given) | 2.6% (active)
COc1ccc2c(c1)C(=O)/C(=C/c1ncc([N+](=O)[O-])n1C)O2 | -7.47% (active)
O=C(O)CSCc1nc2ccccc2[nH]1 | 136%
Nc1nc(N)c2c(n1)NC(c1ccc3c(c1)OCO3)CC(c1cccc(Nc3ccncc3)c1)=N2 (stereo not given) | 57%
Cc1c(NC(=O)OC[C@@H]2COCCN2)cn2ncnc(Nc3ccc4c(cnn4Cc4cccc(F)c4)c3)c12 | -25.6% (active)
